# Experimental data taken from PMC4336329 (PLoS ONE, 2015).
# Screen size: about 310,000 compounds; about 14,000 (4.5%) showed an effect of 50% or more. The effect is printed as a negative number. Many of the other results were omitted from the sample, so strong results are more common in it than they were.
# Molecular target: human ether-à-go-go-related gene (hERG) potassium channel (human, UniProt Q12809)
# Assay: primary screen, population patch clamp on CHO cells stably expressing hERG; higher = less effect of the substance
# 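Further: peak tail current of the secondary pulse compared with the same well before compound.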
# Chain of human ether-à-go-go-related gene (hERG) potassium channel (Q12809 whole entry, looked up): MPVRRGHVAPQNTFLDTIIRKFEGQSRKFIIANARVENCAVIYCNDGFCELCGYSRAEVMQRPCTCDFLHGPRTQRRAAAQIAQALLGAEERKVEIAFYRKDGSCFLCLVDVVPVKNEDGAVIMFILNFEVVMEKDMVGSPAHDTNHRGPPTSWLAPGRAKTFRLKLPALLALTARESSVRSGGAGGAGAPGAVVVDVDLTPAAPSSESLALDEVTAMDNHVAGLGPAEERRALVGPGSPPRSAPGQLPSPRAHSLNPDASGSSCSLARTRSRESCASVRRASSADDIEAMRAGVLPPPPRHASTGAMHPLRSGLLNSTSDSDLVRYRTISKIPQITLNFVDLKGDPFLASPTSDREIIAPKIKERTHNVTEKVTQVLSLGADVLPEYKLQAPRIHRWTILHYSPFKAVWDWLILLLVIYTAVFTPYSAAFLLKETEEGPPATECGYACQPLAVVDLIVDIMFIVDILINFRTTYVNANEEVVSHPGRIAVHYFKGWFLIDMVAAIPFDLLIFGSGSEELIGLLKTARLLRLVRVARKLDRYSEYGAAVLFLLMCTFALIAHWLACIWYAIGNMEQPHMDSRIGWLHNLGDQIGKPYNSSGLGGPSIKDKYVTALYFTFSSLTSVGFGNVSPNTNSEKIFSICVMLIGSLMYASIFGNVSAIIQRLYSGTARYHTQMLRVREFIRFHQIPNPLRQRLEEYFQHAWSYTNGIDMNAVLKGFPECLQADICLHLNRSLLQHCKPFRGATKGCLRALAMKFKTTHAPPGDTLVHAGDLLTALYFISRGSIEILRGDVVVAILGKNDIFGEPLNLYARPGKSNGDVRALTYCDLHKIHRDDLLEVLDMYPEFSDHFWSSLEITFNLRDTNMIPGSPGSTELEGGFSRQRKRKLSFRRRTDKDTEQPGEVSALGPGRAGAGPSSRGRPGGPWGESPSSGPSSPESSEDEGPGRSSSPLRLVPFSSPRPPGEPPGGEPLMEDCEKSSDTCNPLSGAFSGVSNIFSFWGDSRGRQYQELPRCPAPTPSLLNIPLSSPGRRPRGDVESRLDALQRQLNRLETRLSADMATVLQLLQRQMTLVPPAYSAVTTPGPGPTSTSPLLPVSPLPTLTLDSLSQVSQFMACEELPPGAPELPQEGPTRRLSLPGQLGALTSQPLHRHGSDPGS
row,SMILES,"hERG current change (%, negative = inhibition) at 10uM [%]"
1,Cc1ccc(NC(=O)CCc2nnc3ccc(NCc4ccco4)nn23)cc1F,-70.9
2,O=C(O)CCc1nc2cc(C(F)(F)F)ccc2n(Cc2ccccc2)c1=O,23.8
3,Br.CCCCCCCC1CC(CSC(=N)N)OC1=O (centres unmarked),-44.2
4,COc1ccc(N2CCN(C(=O)c3ccc(NS(=O)(=O)c4ccc(F)c(F)c4)cc3)CC2)cc1,-44.3
5,O=C(/C=C/c1ccc(OCCCF)cc1)N1CCOCC1,1.61
6,CCN(CC)CCn1c(SCC(=O)Nc2cccc(OC)c2)nc2c(sc3ccccc32)c1=O,-69.2
7,Cc1nn(Cc2c(F)c(F)c(F)c(F)c2F)c(C)c1NC(=O)c1cccc(COc2ccccc2Cl)c1,-3.4
8,O=C(CN1CCN(C(=O)c2ccco2)CC1)Nc1ccc(Cl)c(S(=O)(=O)N2CCOCC2)c1,-25.6
9,CCN(CC)S(=O)(=O)c1ccc(N2CCOCC2)c(NC(=S)NC(=O)c2ccco2)c1,-66.5
10,O=C1N=NC2=C1c1c3ccccc3c(O)n1CC2,3.49
11,COC(=O)c1ccc(COc2ccc(CNCc3ccc(Cl)cc3)cc2)cc1,-0.414
12,COc1c(C)cc(C(=O)C2CCCN(Cc3ccc(Oc4ncccn4)cc3)C2)cc1C (centres unmarked),-68.9
13,Br.Cc1ccc(S(=O)(=O)CCSC(=N)N)cc1,13.1
14,Cc1cc(C(=O)N2CCCC(N3CCN(c4ccccc4C)CC3)C2)n(C)n1 (centres unmarked),-88.8
15,COc1ccc(CN2CCN(CCc3ccccc3)C(CCO)C2)c(O)c1 (centres unmarked),-71.7
16,CN1C2CCC1CC(NC(=O)CSc1ccc(Cl)cc1)C2 (centres unmarked),-8.94
17,Cc1cccc(OCC(O)CNC(=O)c2ccccc2C(=O)O)c1 (centres unmarked),-21.2
18,O=C(C[C@H]1C(=O)N(C2CCCCC2)C[C@@H]1Cc1ccccc1)Nc1ccccc1,-27.4
19,CCNS(=O)(=O)c1ccc(CCC(=O)NCc2ccncc2)cc1,2.58
20,Cc1cc([N+](=O)[O-])ccc1NC(=O)C(C)N1CCN(c2ccccn2)CC1 (centres unmarked),-71.4
21,CSc1ccc(S(=O)(=O)NCC(=O)OCC(=O)N2CCCC2=O)cc1[N+](=O)[O-],-9.51
22,O=C(COC(=O)c1cc([N+](=O)[O-])ccc1N1CCOCC1)NCCc1ccccc1,-45.4
23,O=C(CSc1nnc(NC(=O)c2ccco2)s1)NC1CCCC1,18.6
24,Cc1ccc(OCC(=O)N2CCN(c3nnc(-c4ccc(C)cc4)c4ccccc34)CC2)cc1,-49.3
25,COc1cccc(CC2(CO)CCCN(Cc3ccc(-c4ccco4)cc3)C2)c1 (centres unmarked),-3.75
26,CCSc1nnc([C@H](Cc2c[nH]c3ccccc23)NC(=O)OC(C)(C)C)o1,-21.5
27,COc1cc(-c2ccc(NC(=O)NC3CC3)c(OC)c2)ccc1NC(=O)NC1CC1,27.9

row,SMILES,"hERG current change (%, negative = inhibition) at 10uM [%]"
1,CC(C)Oc1cccc(C(=O)NC(=S)Nc2cccc(NC(=O)c3ccccc3Cl)c2)c1,-11.9
2,O=C(CN1CCN(C(=O)C2CC2)CC1)Nc1cc(C(F)(F)F)cc(C(F)(F)F)c1,-54.4
3,COc1ccc(-c2cn3c(C)c(C(=O)N4CCN(c5ccc(F)cc5)CC4)sc3n2)cc1,1.07
4,COC(=O)c1ccc(NC(=S)N2CCN(C(=O)c3ccco3)CC2)cc1,-4.94
5,CSc1ccc(CN2CCCC(N3CCN(c4ccccc4)CC3)C2)cc1 (centres unmarked),-64.2
6,O=S(=O)(c1ccc(F)cc1)N1CCN(c2ccccc2)CC1,-6.53
7,Cc1cc(C)c2nc(N3CCC(C(=O)NCCCN4CCCC4=O)CC3)sc2c1,-25.5
8,CC1=C(C(=O)Nc2ccc(C(=O)NCCCN3CCCCC3)cc2)SCCO1,-24.8
9,CN(C)CCOc1nc(-c2ccccc2)nc2c1oc1ccccc12,-44.7
10,C/C(=N\Nc1ccc(Cl)cc1)c1c(O)cc(C)oc1=O,15.3
11,CN(CC1CCCN(CCc2ccccc2F)C1)C(=O)c1ccoc1 (centres unmarked),-66.7
12,Cl.OC(CCCN1CCCCC1)(c1ccccc1)c1ccccc1,-44
13,Cc1ccc(CN2CCN(Cc3cc4ccccc4o3)CC2CCO)cc1 (centres unmarked),-43.1
14,O=C(NCc1cccnc1)c1cccc2c1C(=O)N(C1CCCCC1)C2,-15.3
15,O=C1CCN(CCc2ccccc2)CCN1[C@H](CSc1ccc(Br)cc1)Cc1ccccc1,-74.6
16,O=C(CNC(=O)c1ccco1)OC(C(=O)c1ccccc1)c1ccccc1 (centres unmarked),0.438
17,O=C(c1cc(F)ccc1F)C1CCCN(C(=O)c2ccc3nccnc3c2)C1 (centres unmarked),-50.2
18,CC(=O)N=c1c(C#N)cc2c(=O)n3ccccc3nc2n1CCCOC(C)C,-13.6
19,Cc1sc2nc(C(C)Nc3ccccc3N3CCOCC3)[nH]c(=O)c2c1C (centres unmarked),11.1
20,O=C(CSC1=NCCN1)Nc1ccccc1[N+](=O)[O-],11.2
21,CCOc1ccccc1NC(=O)COC(=O)c1cc[n+]([O-])cc1,12.3
22,CCCCCN(C(=O)CCC(=O)OC(C)C(=O)NCc1ccccc1)c1c(N)n(CCCC)c(=O)[nH]c1=O (centres unmarked),-14.5
23,COc1ccc(C(=O)/C=C2\Sc3ccccc3N2C)cc1,11.1
24,CCN1CCN(S(=O)(=O)c2ccc3c(c2)NC(=O)CS3)CC1,19.9
25,CC(=O)c1ccc(Nc2cc(C)nc3ccccc23)cc1,-31.3
26,CC(=O)Nc1sc2c(c1C(N)=O)CCN(Cc1ccccc1)C2.Cl,-23.3
27,COc1ccc(C(=O)N2CCN(c3ccc([N+](=O)[O-])c(-n4nc(C)cc4C)c3)CC2)cc1,-78.2

row,SMILES,"hERG current change (%, negative = inhibition) at 10uM [%]"
1,COc1ccc(C(=O)N(Cc2ccco2)Cc2cccs2)c(O)c1,-6.63
2,Cc1cc(Nc2c(C)cccc2C)n2nc(C)nc2n1,3.66
3,O=C(CNC(=O)Cc1cccc2ccccc12)NCc1ccccc1F,14.8
4,Cc1ccc(CN(CC(=O)NCc2ccccn2)S(=O)(=O)c2ccccc2)cc1,-23.9
5,COc1ccc(C(=O)Nc2ccnn2C2CCN(Cc3ccccn3)CC2)cc1,5.54
6,CN1CC(C(=O)c2ccc(Cl)cc2)C(c2ccccc2)C1 (centres unmarked),-31.8
7,O=C1c2ccccc2NC(c2ccccc2)N1Cc1ccccc1 (centres unmarked),-35.2
8,CCCCN(CCCC)CCNC(=O)c1cn(C)c2ccc(S(=O)(=O)N3CCCC3)cc2c1=O,-57.9
9,CCOC(=O)c1cnc2ccccc2c1NCCO,-34.8
10,CCCCn1c(-c2cccnc2)nc2cc3[nH]c(=O)c(C(C)C)nc3cc21,-50.4
11,O=C1CC(c2ccccc2)CC(=NCCO)/C1=C(\O)CCCN1C(=O)c2ccccc2C1=O (centres unmarked),-71.9
12,CC1CCCN(C(=O)c2ccc(Br)c(S(=O)(=O)N3CCOCC3)c2)C1 (centres unmarked),-7.24
13,COc1ccc2c(c1)C=C([C@@H]1C[C@H]3CN(c4ccccc4)C(=O)[C@]34CCCN14)CO2,-49.2
14,CN(C)C(=O)CSc1nc2ccccc2n1Cc1ccccc1,-11.8
15,COc1ccc(CN2CCCC(N3CCN(c4cccc(Cl)c4)CC3)C2)cc1OC (centres unmarked),-54.1
16,CCN(CC(=O)NCc1ccc(F)cc1)C(=O)c1cc2ccccc2o1,-55.9
17,N=c1c2c3c(sc2nc2n1CCC2)CCCC3,-28.9
18,O=C(Nc1ccc(-n2cccn2)cc1)C1CCN(Cc2ccccn2)CC1,-16.7
19,CSCCC(=O)NC1CCCN(CCc2ccccc2)C1 (centres unmarked),-38.2
20,O=C1CCC(=O)N1CC(O)COc1ccccc1 (centres unmarked),4.87
21,Cc1cccc(OCC(O)Cn2c(=N)n(CCN3CCCCC3)c3ccccc32)c1.Cl (centres unmarked),-80.5
22,COC(=O)c1ccc(C)c(NC(=O)CCc2ccc(OC)c(OC)c2)c1,6.37
23,Cc1c(NC(=O)CSc2nnnn2-c2ccc(F)cc2)c(=O)n(-c2ccccc2)n1C,-2.74
24,COc1ccc(NC(=O)CN2CCN(C3c4ccccc4-c4ccccc43)CC2)c(OC)c1,-10.5
25,Cc1cc2ccccc2c(=O)n1CC(=O)NCC1COc2ccccc2O1 (centres unmarked),0.464
26,CN(c1ccccc1C(=O)Nc1cccc(Br)c1)S(=O)(=O)c1ccccc1,-5.01
